This note sets out measurements from PubChem BioAssay.

Assay [1] in a line: SK-BR-3 cell growth inhibitors, pilot screen, 24 h, human (AID 572).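 Further: compound exposure lasted between 18 and 24 h rather than exactly 24 h; 100% = carrier-treated control wells.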 The settings on record: SK-BR-3 viability, CellTiter-Glo luminescence, at 10 µM, stronger effect = lower value.
Assay [2] in a line: HUVEC growth inhibition – cell-based, human, primary screen (AID 575;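 active means viability at or below 30% in both replicate assays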;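 further: 100% = median of untreated cell wells with 0.1% DMSO on each plate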). The settings on record: HUVEC proliferation, CellTiter-Glo luminescence, 72 h; at 10 µM; stronger effect = lower value. Background: In ATP-based viability assays light output follows the ATP content of the culture.
A short description of assay [3]: reversal of MRP1-mediated doxorubicin resistance, pilot screen, H69AR cells, doxorubicin co-treatment (AID 601;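 active means viability loss from added drug above about 55%, and viability with drug at most 40%, in both replicates, limit read from the data, passing the limit was not always enough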). The settings on record: CellTiter-Glo, 72 h, at 10 µM; for differential viability (reversal): stronger effect = higher value.
A short description of assay [4]: 384-well plate pilot, post-Golgi transport modulator project, inhibition of yeast transport mutant growth (AID 636; in the data active means inhibition above about 31%). The settings on record: absorbance 615 nm, about 18 h, stronger effect = higher value.
A short description of assay [5]: growth suppression of yeast trafficking mutant, preliminary HTS, modulators of trafficking downstream of Golgi apparatus project, 1536-format plate, OD 615 nm (AID 637; in the data active means inhibition above about 30%). As to conditions: yeast transport mutant growth, absorbance 615 nm, 18 h; stronger effect = higher value.
[6] abbreviates: H69AR cells + 2 uM doxorubicin, measured here: viability with 2 uM doxorubicin, stronger effect = lower value.
[7] abbreviates: H69AR cells, compound alone cytotoxicity.

The source made the active and inactive calls.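 How the source made its calls, unless noted: active means viability at or below 10% of carrier control in both of two separate runs; inconclusive means viability at or below 10% in only one of the two runs; inactive means the rest.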

The viability is a read-out of living cells in per cent, often relative to untreated cells. Broadly, the inhibition is the change of the read-out against control, counted positive when it falls.

As for `CC1Cc2ccccc2N1CC(=O)NC(=O)NCc1ccco1` (centres undefined), the viability in assay [1] was 85% (inactive); in assay [2], 89.6% (inactive); in assay [3] (setting [6]), 70.1%; in assay [3] (setting [7]), 39.9%. Also, the differential viability (reversal) in assay [3] (H69AR cells + 2 uM doxorubicin) is -30.2% (inactive). Also, the inhibition in assay [4] was -0.27% (inactive); in assay [5] it was 2.36% (inactive).
Turning to `CCn1c(=N)n(CC(=O)c2ccco2)c2ccccc21`, the viability was 95% (inactive) in assay [1], 95.5% (inactive) in assay [2], 73.2% in assay [3] (setting [6]) and 34.9% in assay [3] (setting [7]). In addition, the differential viability (reversal) in assay [3] (H69AR cells + 2 uM doxorubicin) is -38.3% (inactive). Also, the inhibition in assay [4] was -5.2% (inactive); in assay [5] it was -4% (inactive).
`CCOC(=O)Nc1ccc2c(c1)N(C(=O)CCN1CCOCC1)c1ccccc1S2`: the viability is 78% (inactive) in assay [1], 97% (inactive) in assay [2], 76% in assay [3] (setting [6]) and 64.7% in assay [3] (setting [7]). Further, the differential viability (reversal) in assay [3] (H69AR cells + 2 uM doxorubicin) is -11.3% (inactive). Further, the inhibition was -5.07% (inactive) in assay [4] and -2.55% (inactive) in assay [5].
In the case of `N#Cc1c(N2CCCC2)nc(N)c2c(N)nc(N3CCCC3)cc12`, the viability was 82% (inactive) in assay [1], 68.2% (inactive) in assay [2], 75.2% in assay [3] (setting [6]) and 46.3% in assay [3] (setting [7]). For the same molecule, the differential viability (reversal) in assay [3] (H69AR cells + 2 uM doxorubicin) is -29% (inactive). Further, the inhibition in assay [4] was -0.13% (inactive); in assay [5], -2.3% (inactive).
As for `COc1ccc(C(=O)Nc2ccc(Cl)c(Cl)c2)c(OC)n1`, the viability in assay [1] was 93% (inactive); in assay [2] it was 83.2% (inactive); in assay [3] (setting [6]), 47.6%; in assay [3] (setting [7]), 40.5%. Further, the differential viability (reversal) in assay [3] (H69AR cells + 2 uM doxorubicin) is -7.11% (inactive). In addition, the inhibition was -8.53% (inactive) in assay [4] and -4.36% (inactive) in assay [5].
For `C=CCOc1ccc(CN(C)CC(=O)N(CC(C)C)c2c(N)n(CC(C)C)c(=O)[nH]c2=O)cc1`, the figures for the viability in assay [1] and in assay [2] were 99% (inactive) and 99.6% (inactive), respectively. Besides, the results for the inhibition in assay [4] and in assay [5] were -6.16% (inactive) and 2% (inactive), respectively.
Consider `CCOC(=O)c1[nH]c(CSc2nnc(-c3ccc(OC)cc3)o2)c(C(=O)OCC)c1C`, for which the viability in assay [1] was 56% (inactive); in assay [2] it was 72.3% (inactive); in assay [3] (setting [6]), 37.4%; in assay [3] (setting [7]), 38%. For the same molecule, the differential viability (reversal) in assay [3] (H69AR cells + 2 uM doxorubicin) is 0.61% (inactive). In addition, the inhibition in assay [4] was -3.24% (inactive); in assay [5], -4.36% (inactive).
As to `CCOC(=O)N1CCN(CC(=O)Nc2cc(C)nn2-c2nc3ccccc3s2)CC1`, the viability in assay [1] is 74% (inactive); in assay [2] it was 57% (inactive); in assay [3] (setting [6]) it was 39.2%; in assay [3] (setting [7]) it was 37.7%. Further, the differential viability (reversal) in assay [3] (H69AR cells + 2 uM doxorubicin) is -1.56% (inactive). The values for the inhibition in assay [4] and in assay [5] were -0.39% (inactive) and 2.46% (inactive), respectively.
For `CCCc1[nH]nc2c1C(c1cn[nH]c1-c1ccc(F)cc1)C(C#N)=C(N)O2` (centres undefined), the viability in assay [1] is 98.5% (inactive); in assay [2], 48.3% (inactive); in assay [3] (setting [6]) it was 53.7%; in assay [3] (setting [7]), 45.4%. In assay [3] (H69AR cells + 2 uM doxorubicin), the differential viability (reversal) is -8.32% (inactive). The inhibition was -2.21% (inactive) in assay [4] and 2.95% (inactive) in assay [5].
In the case of `N#C/C(=C\c1ccc(O)c(O)c1)C(=O)NCCCc1ccccc1`, the viability in assay [1] was 88% (inactive); in assay [2], 43.4% (inactive); in assay [3] (setting [6]), 78%; in assay [3] (setting [7]) it was 44.6%. Also, in assay [3] (H69AR cells + 2 uM doxorubicin), the differential viability (reversal) is -33.4% (inactive). Further, the inhibition in assay [4] was 1.04% (inactive); in assay [5], 5.5% (inactive).
As for `CCCCCC(=O)O[C@]1(C(C)=O)CC[C@H]2[C@@H]3CCC4=CC(=O)CC[C@]4(C)[C@H]3CC[C@@]21C`, the viability in assay [1] is 93% (inactive); in assay [2] it was 4.16% (active); in assay [3] (setting [6]), 2.59%; in assay [3] (setting [7]), 23.1%. Further, the differential viability (reversal) in assay [3] (H69AR cells + 2 uM doxorubicin) was 20.6% (inactive). The inhibition in assay [4] is 5.84% (inactive); in assay [5] it was -2% (inactive).
Regarding `COc1cc(NC(=O)c2ccco2)c(OC)cc1NC(=O)CCC(=O)Nc1cc(C)cc(C)c1`, the viability in assay [1] was 106% (inactive); in assay [2] it was 42.5% (inactive); in assay [3] (setting [6]), 69.4%; in assay [3] (setting [7]), 53.1%. For the same molecule, the differential viability (reversal) in assay [3] (H69AR cells + 2 uM doxorubicin) was -16.3% (inactive). The inhibition in assay [4] is -6.58% (inactive); in assay [5], -0.95% (inactive).
With `CC(=O)O[C@]1(C(C)=O)CC[C@H]2[C@@H]3C=C(Cl)C4=CC(=O)CC[C@]4(C)[C@H]3CC[C@@]21C`, the viability in assay [1] is 104% (inactive); in assay [2], 93.2% (inactive); in assay [3] (setting [6]) it was 54.4%; in assay [3] (setting [7]) it was 31.2%. In addition, in assay [3] (H69AR cells + 2 uM doxorubicin), the differential viability (reversal) is -23.2% (inactive). For the same molecule, the inhibition in assay [4] is -1.3% (inactive); in assay [5], -2.5% (inactive).
Consider `COc1ccc(CSCCN)cc1Cl`, for which the viability is 113% (inactive) in assay [1], 105% (inactive) in assay [2], 57.5% in assay [3] (setting [6]) and 39.2% in assay [3] (setting [7]). Also, the differential viability (reversal) in assay [3] (H69AR cells + 2 uM doxorubicin) was -18.3% (inactive). Further, the inhibition is -7.33% (inactive) in assay [4] and -2% (inactive) in assay [5].
Consider `COc1ccccc1C(=O)NCC(c1cccnc1)N(C)C` (centres undefined), for which the viability in assay [1] was 108% (inactive); in assay [2], 96% (inactive). For the same molecule, the inhibition in assay [4] is -7.12% (inactive); in assay [5], -1.27% (inactive).
For `CC(=O)O[C@H]1C(=O)[C@]2(C)[C@H]([C@H](OC(=O)c3ccccc3)[C@]3(O)C[C@H](OC(=O)[C@H](O)[C@@H](NC(=O)c4ccccc4)c4ccccc4)C(C)=C1C3(C)C)[C@]1(OC(C)=O)CO[C@@H]1C[C@@H]2O`, the viability was 67% (inactive) in assay [1], 38.8% (inactive) in assay [2], 81.8% in assay [3] (setting [6]) and 12.6% in assay [3] (setting [7]). Besides, in assay [3] (H69AR cells + 2 uM doxorubicin), the differential viability (reversal) is -69.2% (inactive). The inhibition in assay [4] was 0.52% (inactive); in assay [5], -0.67% (inactive).
As to `CCOC(=O)C1CCN(CC(=O)Nc2c(C(=O)OC)[nH]c3ccc(Cl)cc23)CC1`, the viability in assay [1] was 103% (inactive); in assay [2] it was 65.5% (inactive); in assay [3] (setting [6]), 23.5%; in assay [3] (setting [7]) it was 58.4%. In assay [3] (H69AR cells + 2 uM doxorubicin), the differential viability (reversal) is 34.9% (inactive). Further, the inhibition in assay [4] was -4.4% (inactive); in assay [5], 3.09% (inactive).
Consider `CC(=O)[C@@]1(O)CC[C@H]2[C@@H]3C[C@H](C)C4=CC(=O)CC[C@]4(C)[C@H]3CC[C@@]21C`, for which the viability is 106% (inactive) in assay [1], 73.9% (inactive) in assay [2], 18% in assay [3] (setting [6]) and 2.32% in assay [3] (setting [7]). Moreover, the differential viability (reversal) in assay [3] (H69AR cells + 2 uM doxorubicin) was -15.6% (inactive). For the same molecule, the inhibition in assay [4] was -1.43% (inactive); in assay [5], -2.67% (inactive).
With `COc1ccc(-c2ccc(-c3noc(-c4cccs4)n3)c(OC)n2)cc1`, the viability was 77% (inactive) in assay [1], 98.8% (inactive) in assay [2], 70.1% in assay [3] (setting [6]) and 64.6% in assay [3] (setting [7]). In addition, the differential viability (reversal) in assay [3] (H69AR cells + 2 uM doxorubicin) was -5.54% (inactive). Moreover, the inhibition was -7.43% (inactive) in assay [4] and -8.73% (inactive) in assay [5].
For `N=c1c(C(=O)NCc2ccccc2)cc2c(=O)n3ccccc3nc2n1Cc1ccco1`, the viability is 93% (inactive) in assay [1], 79.2% (inactive) in assay [2], 65.5% in assay [3] (setting [6]) and 52.1% in assay [3] (setting [7]). The differential viability (reversal) in assay [3] (H69AR cells + 2 uM doxorubicin) is -13.5% (inactive). Also, the inhibition in assay [4] is -4.25% (inactive); in assay [5], 0.32% (inactive).
